An excerpt weighted towards active compounds, which were near 4.6% of everything screened.
tim23-1 inh – inhibits growth of tim23-1 mutant yeast; S. cerevisiae tim23-1 growth, BacTiter-Glo luminescence, 24 h; inhibition, % at 20 µM; 330,000 compounds, 1.3% hits;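 active = growth inhibition of the mutant yeast at or above 50%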;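 also: temperature-sensitive mutant grown at 25 °C; plate controls were DMSO-treated mutant yeast for no effect and medium wells lacking yeast for full effect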
NLRP3 yeast inh – blocks the NALP3 inflammasome reconstituted in yeast; Yeast reconstituted NLRP3/ASC/caspase-1, beta-gal luminescence, 24 h; inhibition, % at 10 µM; 330,000 compounds, 0.39% hits;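 active = inhibition of 50% or more; inactive = inhibition below 50%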;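 also: plate controls were induced DMSO wells for no effect and uninduced yeast grown without galactose for full effect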
tim10-1 inh – inhibits growth of tim10-1 mutant yeast; AID 463190; 330,000 compounds, 2.2% hits; S. cerevisiae tim10-1 ts strain growth, BacTiter-Glo, 24 h; inhibition, % at 20 µM;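 active = inhibition of at least 40%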;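 also: mutant grown at 25 °C; 0% = DMSO wells with yeast and 100% = wells holding no yeast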
TIM10 inh – inhibits growth of TIM10 yeast strain; S. cerevisiae TIM10 strain growth, BacTiter-Glo luminescence, 24 h; inhibition, % at 10 µM; 330,000 compounds, 1.4% hits; AID 463195;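 active = inhibition of 40% or more at the single tested concentration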;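 also: wild-type TIM10 isogenic control strain grown at permissive 25 °C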
SKKanGAS inh – SKKanGAS growth inhibition | S. pyogenes SKKanGAS, kanamycin growth, BacTiter-Glo, 6 h | inhibition, % at 7.5 µM | 300,000 compounds, 1.3% hits | AID 1662;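 active = mean replicate score, as percent of positive control median, at least 50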;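 also: strain carries kanamycin resistance gene driven by streptokinase promoter and grows in 40 µg/ml kanamycin; loss of luminescence reflects streptokinase promoter inhibition or plain growth inhibition; 0% = median of DMSO wells and 100% = positive control at its reference dose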
PfHsp90 set2 – reduces growth (ATP signal) of yeast expressing P. falciparum Hsp90; S. cerevisiae expressing PfHsp90, BacTiter-Glo ATP, 48 h; yeast lacking PDR1 and PDR3 efflux regulators; inhibition, % at 9.4 µM; 310,000 compounds, 0.32% hits; AID 504621;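 active = every replicate shows inhibition above about 80%, whatever the replicate mean, limit read from the data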;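 also: 0% = DMSO neutral controls and 100% = 20 µM radicicol positive controls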
tim10-1 confirm – confirmation of tim10-1 mutant yeast growth inhibitors; S. cerevisiae tim10-1 ts strain growth, BacTiter-Glo, 24 h; inhibition, % at 20 µM; 7,400 compounds, 56% hits; shares compounds with tim10-1 inh;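 active = inhibition of yeast growth at or above a set limit in either of two repeat tests at 20 µM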;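 also: tim10-1 mutant grown at permissive 25 °C to find synthetic lethal compounds; 0% = DMSO yeast wells and 100% = medium wells without yeast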
* = called active by the depositor.

Screening O=C1C2C3C=CC(C3)C2C(=O)N1CCN1CCN(S(=O)(=O)/C=C/c2ccccc2)CC1 (stereo not drawn) returned tim23-1 inh 20, NLRP3 yeast inh 15, tim10-1 inh 42*, TIM10 inh 16, SKKanGAS inh 6, PfHsp90 set2 9 and tim10-1 confirm 23.
Screening Cc1ccc(Nc2c(-c3ccco3)nc3nc(C)cc(C)n23)cc1 returned tim23-1 inh 10, NLRP3 yeast inh 17, tim10-1 inh 41*, TIM10 inh 17, SKKanGAS inh 10, PfHsp90 set2 23 and tim10-1 confirm 14.
Screening COc1ccccc1C(=O)Nc1cc(Cl)ccc1O returned tim23-1 inh -19, NLRP3 yeast inh 44, tim10-1 inh 8, TIM10 inh 0, SKKanGAS inh -2 and PfHsp90 set2 -4.
CCN(CC)S(=O)(=O)c1ccc(=O)[nH]c1 was read as tim23-1 inh -3, NLRP3 yeast inh 6, tim10-1 inh 1, TIM10 inh 3, SKKanGAS inh -2 and PfHsp90 set2 22.
Screening CN(Cc1ccccc1)S(=O)(=O)c1ccc2c(c1)OCCO2 returned tim23-1 inh 41, NLRP3 yeast inh 28, tim10-1 inh 42*, TIM10 inh 36, SKKanGAS inh 8, PfHsp90 set2 12 and tim10-1 confirm 24.
For CC1CC2=C(NC(=S)NC2c2ccc(F)cc2)/C(=C/c2ccc(F)cc2)C1 (stereo not drawn) the results were tim23-1 inh 37, NLRP3 yeast inh 8, tim10-1 inh 46*, TIM10 inh 29, SKKanGAS inh 29, PfHsp90 set2 2 and tim10-1 confirm 28.
O=S(=O)(Nc1ccc(C(F)(F)F)cn1)c1ccccc1 was read as tim23-1 inh 19, NLRP3 yeast inh -2, tim10-1 inh 5, TIM10 inh -3, SKKanGAS inh -2 and PfHsp90 set2 -6.
For Cc1noc(/C=C/c2ccccc2F)c1S(=O)(=O)N1CCC(C(=O)N2CCN(C)CC2)CC1 the results were tim23-1 inh 34, NLRP3 yeast inh 16, tim10-1 inh 40*, TIM10 inh 8, SKKanGAS inh -4, PfHsp90 set2 -13 and tim10-1 confirm 16.
CCc1cccc(NC(=O)C2CCCN(c3ncnc4c3nc3n4CCCCC3)C2)c1 (stereo not drawn) was read as tim23-1 inh 13, NLRP3 yeast inh 24, tim10-1 inh 40*, TIM10 inh 6, SKKanGAS inh 11, PfHsp90 set2 20 and tim10-1 confirm 13.
For CCCCN([C@H](CO)C(C)C)S(=O)(=O)c1ccccc1Br the results were tim23-1 inh 41, tim10-1 inh 22, TIM10 inh -9 and PfHsp90 set2 -18.
`O=C(C(Cc1ccccc1)n1cccc1)N1CCCCC1` (stereo not drawn) gave tim23-1 inh 11, NLRP3 yeast inh 16, tim10-1 inh 21, TIM10 inh 6, SKKanGAS inh -6 and PfHsp90 set2 3.
For CN(Cc1c(F)cccc1Cl)C(=O)c1ccc(NC(=O)CC2SC(N3CCCC3)=NC2=O)cc1 (stereo not drawn) the results were tim23-1 inh -27, NLRP3 yeast inh -3, tim10-1 inh -19, TIM10 inh 13, SKKanGAS inh -3 and PfHsp90 set2 -4.
O=C(NCCO)c1cc2c([nH]c3ccccc32)c(-c2ccccc2)n1 was read as tim23-1 inh 23, NLRP3 yeast inh 11, tim10-1 inh 43*, TIM10 inh 15, SKKanGAS inh 1, PfHsp90 set2 6 and tim10-1 confirm 14.
For Cc1noc(NS(=O)(=O)c2ccc(NS(=O)(=O)c3ccc(Cl)cc3)cc2)c1C the results were tim23-1 inh 8, NLRP3 yeast inh 3, tim10-1 inh 1, TIM10 inh -4 and PfHsp90 set2 2.
`Cc1ccccc1-c1nc(CS(=O)(=O)CC(=O)NC2CC2)c(C)o1` gave tim23-1 inh -5, NLRP3 yeast inh 20, tim10-1 inh -5, TIM10 inh -7, SKKanGAS inh 12 and PfHsp90 set2 5.
`Cc1cc(NC(=O)c2ccccc2F)n(-c2nc3ccccc3[nH]2)n1` gave tim23-1 inh 13, NLRP3 yeast inh 25, tim10-1 inh 30, TIM10 inh 23, SKKanGAS inh inconclusive and PfHsp90 set2 -11.

Assay outcomes (PubChem)
